According to PubChem BioAssay (NCI):
About 83,000 compounds went through this panel and 20% of them were active in at least one assay; those are over-represented in the sample as a whole.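 Values shown are percent growth following 48 h exposure of cells in 96-well plates to a single concentration of compound; below 10 was considered active.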 A number with no mark means an inactive call. Active and inactive are the calls of the source.

system: ACHN renal; assay: NCI-60 one-dose screen, 48 h (100 = growth as untreated, 0 = no growth, -100 = all killed); settings: 10 µM unless noted
Experimental: Growth inhibition of the ACHN human tumor cell line is measured as a screen for anti-cancer activity. Cells are grown in 96 well plates and exposed to the test compound for 48 hours. Compounds are tested at a single concentration, which is 10^-5 M for most compounds. The reported endpoint is percent growth (GI% or GIPRCNT), where numbers from 0 - 100% represent growth inhibition, and numbers from -100% - 0 represent cell death. For example, a value of 40 represents 60% growth inhibition. A value of 0 means no net growth occurred over the course of the experiment. A value of -40 indicates 40% of cells at the beginning of the experiment died by the end of the experiment. A value of -100 means all cells are dead at the end of the experiment.
NCI-60 Human Tumor Cell Lines Screen was performed using the standard one-dose NCI protocol, which is described in more detail at https://dtp.cancer.gov/discovery_development/nci-60/default.htm.
Compounds with GIPRCNT values below 10 were considered active. Activity score was based on GIPRCNT using the following formula: […]
Score is 0 for GIPRCNT values of 100 or above, 50 for GIPRCNT values of 0, and 100 for GIPRCNT values of -100.

**Q.** With COc1cccc(-c2nn(-c3ccccc3)cc2-c2ccnc(NCCNC(=O)Nc3cccc(C(F)(F)F)c3)c2)c1 as the compound, how does the growth read?
**A.** Its growth is 35.1%.

**Q.** With CCN1C(=O)N(CC)C2Nn3c(s/c(=C\c4cccc([N+](=O)[O-])c4)c3=O)=NC21 (stereo not given) as the compound, how does the growth read?
**A.** Its growth is 50.5%.

**Q.** For O=[N+]([O-])c1ccc(Sc2cccc[n+]2[O-])c2nonc12, which growth is on record?
**A.** Its growth is 95.4%.

**Q.** For COc1ccc(N=C(c2ccccc2)C2C(=O)c3ccccc3C2=O)cc1, which growth is on record?
**A.** The growth was 72.1%.

**Q.** For CC1CC2Oc3ccc(Cl)cc3C(=O)N2O1 (stereo not given), which growth is on record?
**A.** The growth was 102%.

**Q.** For CCCCCCCOc1c(OC)cc(C2CC(=O)Nc3c2c(C)nn3-c2nc3ccccc3[nH]2)cc1OC (stereo not given), which growth is on record?
**A.** Its growth is 1.49% (active).

**Q.** With C[C@H]1[C@H]2[C@H]3CC[C@@H]4[C@@]5(C)C/C(=C/c6ccco6)C(=O)C(C)(C)[C@@H]5CC[C@@]4(C)[C@]3(C)CC[C@]23CO[C@]1(C)[C@@H](C(=O)/C=C\c1ccco1)C3 as the compound, how does the growth read?
**A.** Its growth is 68.4%.

**Q.** How did the growth turn out when Cc1ccc(-c2cc(-c3ccccc3C)[nH]c(=O)c2C#N)s1 was run?
**A.** Its growth is 90.7%.

**Q.** Which growth does the source give for O=c1c2c3c(sc2n2c(-c4cn(-c5ccccc5)nc4-c4ccc(Cl)cc4)nnc2n1Cc1ccccc1)CCCC3 here?
**A.** Its growth is 99.2%.

**Q.** With S=C(Cc1ccc2c(c1)CCCC2)N1CCOCC1 as the compound, how does the growth read?
**A.** Its growth is 101%.

**Q.** For CCOc1ccccc1-c1cc(-c2cccs2)c(C#N)c(=O)[nH]1, which growth is on record?
**A.** Its growth is 95.6%.

**Q.** Which growth does the source give for COc1cc(C2CC(=O)Nc3c2c(C)nn3-c2nc3ccccc3[nH]2)c(OC)c(OC)c1OC (stereo not given) here?
**A.** Its growth is 86.6%.

**Q.** With O=C(/C=C/c1ccc(Cl)nc1)c1ccc(Cl)cc1Cl as the compound, how does the growth read?
**A.** Its growth is 93.1%.

**Q.** With COCN1CCC2N(COC)CCC3N(COC)CCC1N23 (stereo not given) as the compound, how does the growth read?
**A.** Its growth is 108%.

**Q.** How did the growth turn out when O=C1N=c2cc3c(cc2=C/C1=C/c1sc(=S)n(CCc2ccc(O)cc2)c1O)OCCO3 was run?
**A.** The growth was 6.54% (active).

**Q.** With CCN(CC)CCn1nc2c3c(cccc3c1=O)-c1ccccc1-2 as the compound, how does the growth read?
**A.** Its growth is -41.7% (active).

**Q.** How did the growth turn out when O=c1c2cc(F)ccc2sc2c(NCCN3CCCCC3)nc3ccccc3c12 was run?
**A.** Its growth is 42.7%.

**Q.** How did the growth turn out when N=C(N)c1ccc(-c2ccc(-c3cncc4ccccc34)s2)s1 was run?
**A.** Its growth is -88.5% (active).

**Q.** Which growth does the source give for Cc1ccc(S(=O)(=O)n2cc(CNc3ccc(N4CCOCC4=O)cc3)c3ccccc32)cc1 here?
**A.** Its growth is 46.7%.

**Q.** With COc1cc(-c2nc(N3CCN(C)CC3)c3ccccc3n2)cc(OC)c1OC as the compound, how does the growth read?
**A.** The growth was 47.5%.

**Q.** Cc1ccc(N(C(=O)CCc2c[nH]c3ccccc23)[C@H](C(=O)Nc2ccc(Cl)cc2)c2cccc([N+](=O)[O-])c2)cc1 was tested. Which growth did it give?
**A.** The growth was 61%.

**Q.** How did the growth turn out when COc1nc(N(C)O)nc(N(C)O)n1 was run?
**A.** Its growth is 11.2%.

**Q.** For O=C(NCCCNc1cc(-c2cn(-c3ccccc3)nc2-c2cccc(O)c2)ccn1)c1cccc(O)c1, which growth is on record?
**A.** Its growth is 89.4%.

**Q.** How did the growth turn out when Oc1c(CN2CCCC2)cc(COCc2ccc(Br)cc2)c2cccnc12 was run?
**A.** Its growth is 0.47% (active).

**Q.** How did the growth turn out when COCCN(C(=O)c1ccc(F)cc1F)c1c(N)n(Cc2ccccc2)c(=O)[nH]c1=O was run?
**A.** The growth was 103%.

**Q.** With Cc1ccc2nc3ccccc3c(NCc3ccccc3)c2c1 as the compound, how does the growth read?
**A.** The growth was 23.2%.

**Q.** For Cc1cc(C)c2c(-c3nnc(N)s3)cc(=O)oc2c1, which growth is on record?
**A.** Its growth is 105%.

**Q.** How did the growth turn out when C[C@H](NC(=O)[C@@H]1CSSC[C@@H](NC(=O)c2nc3ccccc3cc2O)C(=O)NCC(=O)N1C)c1ccccc1 was run?
**A.** Its growth is 44.7%.

**Q.** How did the growth turn out when O=C1CC(N2C(=O)/C(=C/C(Cl)=C\c3ccc([N+](=O)[O-])cc3)SC2=S)C(=O)N1c1ccc(O)cc1 (stereo not given) was run?
**A.** The growth was -71.4% (active).

**Q.** How did the growth turn out when Cn1c(-c2c(N)n(Cc3ccc(C(F)(F)F)cc3)c3nc(C#N)c(C#N)nc23)nc2ccccc21 was run?
**A.** The growth was 3.12% (active).

**Q.** For CC1(C)CC(=O)C2=C(C1)N(c1ccc(OC(F)(F)F)cc1)C(N)=C(C#N)C2c1ccc(Cl)cc1 (stereo not given), which growth is on record?
**A.** Its growth is 71.4%.

**Q.** Which growth does the source give for C=CCn1c(C)nc2cc(Nc3nc(N4CCCC4)nc4ccccc34)ccc21 here?
**A.** Its growth is 103%.

**Q.** COC(=O)[C@]12CC[C@@H](C)[C@H](C)[C@@H]1C1=CC[C@@H]3[C@@]4(C)C(C=O)=C[C@@](C)(COC(C)=O)C4=CC[C@@]3(C)[C@]1(C)CC2 was tested. Which growth did it give?
**A.** The growth was -16% (active).

**Q.** How did the growth turn out when O=C1Nc2ccccc2/C1=C/c1cn(C(=O)c2ccc(Cl)cc2)c2ccccc12 was run?
**A.** The growth was 103%.

**Q.** CN(C)CCCn1c(=O)c2ccccc2c2ccccc21 was tested. Which growth did it give?
**A.** The growth was 42.2%.

**Q.** With CC(=O)c1nc(Nc2ccc(C)cc2)sc1C as the compound, how does the growth read?
**A.** Its growth is 102%.

**Q.** How did the growth turn out when Cc1cc(NCc2cc(Nc3ccnc4cc(Cl)ccc34)ccc2F)nc(N2CCOCC2)n1 was run?
**A.** The growth was -79.5% (active).

**Q.** Cc1cccc(NC(=O)CSc2nc3ccccc3[nH]2)c1 was tested. Which growth did it give?
**A.** The growth was 97.5%.

**Q.** For Cn1cc(-c2csc(-c3ccccc3)n2)c2cccnc21, which growth is on record?
**A.** The growth was 0.882% [100 µM] (active).

**Q.** With O=C1OC(c2nc3ccccc3s2)=C/C1=C\c1ccc(O)cc1 as the compound, how does the growth read?
**A.** Its growth is 99.5%.
